Measured values from PubChem BioAssay AID435005 (Broad Institute, 2010).
Hit rate of the full screen: of about 300,000 compounds, about 2,400 (0.8%) were called active. The entries come from a sample that favours actives as a whole. A number with no mark means an inactive call.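 How the source made its calls: active means Every replicate reaches about 75%, or at least half do and their mean reaches it too (limit read from the data); inconclusive means At least half of replicates reach the limit but their mean does not; inactive means Under half of replicates reach the limit.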

test: inhibitors of cytokine-induced beta cell apoptosis, primary screen, luminescence (AID 435005); details: INS-1E cytokine-induced death, ATP luminescence, 48 h; stronger effect = higher value; percent of positive-control rescue, neutral wells zero; concentration not given here;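 further: 0% = cytokine-treated negative control wells and 100% = positive control rescue; higher means more ATP so stronger rescue from cytokine killing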

SMILES | protection from apoptosis
COc1ccc(OCCCC(=O)Nc2cccc(S(=O)(=O)N3CCCCCC3)c2)cc1 | -3.4%
Cc1cc(NC(=O)COC(=O)/C=C/c2ccc(C)o2)no1 | -0.145%
Oc1ccccc1/C=N/n1c(-c2cccs2)n[nH]c1=S | -8.28%
O=C1N[C@H](Cc2c[nH]c3ccccc23)COC(=O)[C@H](Cc2ccc(F)cc2)C/C=C\C[C@H]1CC(=O)N(CCO)Cc1ccccc1 | -0.37%
CCN(CC)C(=O)[C@H]1CC(CC(=O)NCc2ccco2)C(=O)N2CCc3c([nH]c4ccccc34)[C@]12C (stereo not given in full) | -1.53%
Cc1ccc(-c2nn(-c3ccccc3)cc2C(=O)NC2CCC(O)CC2)cc1 (stereo not given) | 1.53%
CCCCCCCCn1c2c(c(=N)c3c1CCC3)CCCC2 | 99.8% (active)
O=C(c1cccnc1)N(c1cc2sc(=O)oc2c2ccccc12)S(=O)(=O)c1ccccc1 | 81.4% (active)
Cc1ccc(S(=O)(=O)N(C)C)cc1NC(=O)CN1c2cccc3cccc(c23)S1(=O)=O | -0.228%
COc1ccc(-c2csc(NC(=O)COC(=O)Cc3ccc(Cl)cc3Cl)n2)cc1 | 2.13%
NNC(=O)c1nnn(-c2nonc2N)c1CN1CCCC1 | 0.21%
COc1cc(C(=O)NCC(c2ccco2)N2CCCC2)ccc1OCc1ccccc1 (stereo not given) | 0.158%
CSc1nc(-c2ccccc2)nc(C(Cl)Cl)n1 | 105% (active)
O=C(c1ccccc1)N1CCN(c2ccc([N+](=O)[O-])c(NCc3ccco3)c2)CC1 | 13.2%
CC(C)NC(=O)Nc1cccc2c1O[C@H](CN(C)S(=O)(=O)c1cccs1)[C@@H](C)CN([C@H](C)CO)C2=O | -19%
CN(Cc1ccc(F)cc1)C(=O)CN1C(=O)c2ccccc2S1(=O)=O | -4.27%
CC(NC(=O)COC(=O)Cn1cc(C(F)(F)F)ccc1=O)c1ccccc1 (stereo not given) | 1.74%
Cc1cc(=O)[nH]c(SCC(=O)N2c3ccccc3CC2C)n1 (stereo not given) | -8.13%
O=C(Nc1cccc(S(=O)(=O)N2CCCC2)c1)c1cncc(Br)c1 | -6.13%
CCOc1ccccc1Nc1nnc(SCC(=O)NCC2CCCO2)s1 (stereo not given) | -3.28%
Nc1nonc1-n1nnc(C(=O)N/N=C/c2ccccc2O)c1CN1CCCC1 | 77.1% (active)
O=S(=O)(NCC1CN(S(=O)(=O)c2ccc3c(c2)OCCO3)C1)c1c(F)cccc1F | -0.452%
CCCCCCSc1ccc(-c2nc3ccc(Cl)cn3c2NCc2ccccc2)cc1 | -14.3%

SMILES | protection from apoptosis
O=C(Nc1nnc(-c2ccccc2)o1)c1cccc(S(=O)(=O)N2CCOCC2)c1 | 5.19%
COc1ccccc1S(=O)(=O)NCc1ccc(C(=O)N(C)Cc2ccc(F)cc2)cc1 | -4.62%
Cc1cccc(NC(=O)Nc2cccc(Oc3c(F)c(F)c(F)c(F)c3F)c2)c1 | 99.2% (active)
O=C(CNC(=O)c1n[nH]c2ccccc12)Nc1cc(Cl)ccc1Cl | -6.41%
COc1ccc(CC(=O)Nc2nc(-c3ccc(F)c(F)c3)cs2)cc1OC | 97.5% (active)
COc1ccc(C(=O)NC2CCCc3c2cnn3-c2cccc(C)c2C)c(OC)n1 (stereo not given) | 32.4%
Nn1c(SCC(=O)NC2CCCc3ccccc32)nnc1C1CC1 (stereo not given) | -5.42%
CCOc1cc2ccccc2cc1C(=O)Nc1ccccn1 | -5.78%
O=C(Nc1ccon1)c1nc[nH]c1C(=O)NCc1ccccc1 | 2.59%
Cc1noc(C)c1S(=O)(=O)N(C)C[C@H]1Oc2ccc(NC(=O)C3CC3)cc2C(=O)N([C@H](C)CO)C[C@@H]1C | 4.52%
Oc1ccc(/C=N/Nc2nc(-c3ccccc3F)nc3ccccc23)c(O)c1 | 91.3% (active)
CCC(CO)Oc1cc(NCc2ccccc2)c2ncn(C3CCCC3)c2c1 (stereo not given) | -4.59%
O=S(=O)(c1ccc(SCc2ccc(Br)cc2)nc1)N1CCOCC1 | -8.12%
Cc1nnc(N/N=C/c2ccccn2)[nH]c1=O | 109% (active)
COc1cc(/C=C/C(=O)Nc2ccc(OC)c(S(=O)(=O)N3CCOCC3)c2)ccc1OCC#N | 4.79%
Cc1ccc(OCC(=O)Nc2ccccc2C(=O)NC2CC2)cc1 | -2.93%
Cc1cccc(NC(=S)Nc2ccc(Cl)c(Cl)c2)c1 | 2.17%
COc1ccc(C)cc1NC(=O)c1cc(-c2ccccc2)nc2c1cnn2C(C)C | 15.6%
COc1ccc(CCNC(=O)COC(=O)C2CC2C)cc1 (stereo not given) | 0.884%
CCCc1nnc(SCC(=O)Nc2ccc(C(=O)OCC)cc2)o1 | 1.98%
CCOc1cc(N2CCOCC2)c(OCC)cc1NC(=O)c1cc(C)nc2ccccc12 | 7.08%
CNS(=O)(=O)c1ccc(C(=O)NCC(=O)NCCc2ccc3c(c2)OCCO3)cc1 | -2.22%
